High-throughput results: PubChem BioAssay, several laboratories
The list is not random: actives were taken first. Their share in the collection is about 4.6%.
Mdm2 MdmX PPI: human Mdm2/MdmX binding inhibition. AID 485346. actives 3% (n = 330,000). SaOS-2 split-luciferase Mdm2/MdmX complementation, luminescence. inhibition, % at 8 µM;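 active = inhibition of at least 50% at 8 µM in the primary screen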
Peg3 promoter: reduces Peg3 promoter-driven luciferase expression in HeLa. actives 1.7% (n = 360,000). HeLa PEG-Prom luciferase reporter, luminescence, overnight. inhibition, % at 20 µM;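 active = inhibition of at least 50% at 20 µM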
KKLEB tox: reduces viability of KKLEB cystic fibrosis airway cells; KKLEB CF airway cells viability, ATPlite luminescence, overnight; active compounds read low; cells stimulated with P. aeruginosa culture filtrate; activity change (cytotoxicity), % at 5 µM; actives 0.36% (n = 360,000);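 active = corrected activity change at or below -50% at 5 µM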
HIF-2a block: blocks HIF-2a reporter activity; 786-0 RCC cells HIF-2a reporter, luciferase luminescence, overnight; inhibition, % at 18.8 µM; actives 0.72% (n = 360,000);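 active = inhibition of the luminescence signal of 40% or more relative to plate controls, in a single-dose primary screen at 18.75 µM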
ABHD5 PLIN5 PPI: blocks binding of human ABHD5 to perilipin-5 | actives 0.78% (n = 360,000) | Q00G26+Q8WTS1 | AID 602281 | inhibition, % at 4 µM | Split G. princeps luciferase complementation, luminescence, 4 h;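 active = inhibition above the mean inhibition across every tested compound plus 3 SD, cut at about 22% in these data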;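 also: 0% = DMSO only wells and the 100% control is not disclosed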
Target sequence (Q00G26 whole entry, looked up): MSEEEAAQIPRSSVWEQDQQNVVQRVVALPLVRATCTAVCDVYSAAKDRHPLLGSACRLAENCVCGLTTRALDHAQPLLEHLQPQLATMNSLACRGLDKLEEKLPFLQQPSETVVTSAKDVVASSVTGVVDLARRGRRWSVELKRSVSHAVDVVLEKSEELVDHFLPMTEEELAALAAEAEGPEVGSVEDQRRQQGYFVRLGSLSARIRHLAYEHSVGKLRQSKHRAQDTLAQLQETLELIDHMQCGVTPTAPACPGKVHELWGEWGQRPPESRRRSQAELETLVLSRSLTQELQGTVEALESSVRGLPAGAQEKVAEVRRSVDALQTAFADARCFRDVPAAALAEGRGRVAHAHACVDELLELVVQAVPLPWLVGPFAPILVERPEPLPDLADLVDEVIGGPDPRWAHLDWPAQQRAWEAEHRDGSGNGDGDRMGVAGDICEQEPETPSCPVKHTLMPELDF
Target sequence (Q8WTS1 whole entry, looked up): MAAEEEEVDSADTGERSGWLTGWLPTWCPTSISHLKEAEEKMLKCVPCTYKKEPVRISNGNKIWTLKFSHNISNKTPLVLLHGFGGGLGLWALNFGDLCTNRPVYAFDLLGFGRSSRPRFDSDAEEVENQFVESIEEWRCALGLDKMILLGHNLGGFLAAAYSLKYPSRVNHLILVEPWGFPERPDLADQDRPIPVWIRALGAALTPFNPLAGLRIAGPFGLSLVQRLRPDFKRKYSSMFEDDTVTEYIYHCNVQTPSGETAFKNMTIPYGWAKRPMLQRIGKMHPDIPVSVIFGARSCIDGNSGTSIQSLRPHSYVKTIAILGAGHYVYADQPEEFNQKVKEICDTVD
CF NFkB block: blocks PAF-induced NF-kB reporter in cystic fibrosis cells | inhibition, % at 5 µM | AID 588850 | KKLEB NF-kB-GFP reporter, GFP fluorescence overnight | actives 0.86% (n = 360,000);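 active = at least 50% inhibition at 5 µM, scaled per plate between neutral and stimulator controls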;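 also: PAF is a Pseudomonas aeruginosa culture filtrate used as stimulus; plate controls were PAF-stimulated DMSO wells for no effect and unstimulated DMSO wells for full effect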
HIF-2a inh conf: confirmation of HIF-2a inhibitors; shares compounds with HIF-2a block; 786-0 RCC cells, HIF-2a luciferase reporter luminescence, overnight; inhibition, % at 18.8 µM; actives 56% (n = 1,800);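 active = mean inhibition across four replicates of at least 40 percent at the single tested concentration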
HIF-1a cs: HIF-1a inhibition counter-screen for HIF-2a hits; inhibition, % at 18.8 µM; AID 651589; MiaPaCa-2 HIF-1a luciferase reporter, desferoxamine, overnight; actives 72% (n = 1,800); shares compounds with HIF-2a block;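 active = mean inhibition of the reporter signal across four replicates at the single tested dose of 50% or more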
* hit, by the source's call.

Screening Cc1cccc(CCNc2nc3ccccc3n3nnnc23)c1 returned Mdm2 MdmX PPI 0, Peg3 promoter -46, KKLEB tox 1, HIF-2a block -43, ABHD5 PLIN5 PPI 4 and CF NFkB block -7.
CC(C)c1ccc(/C=C/C(=O)NC(=S)Nc2ccc(CN3CCOCC3)cc2)cc1 was read as Mdm2 MdmX PPI -18, Peg3 promoter -45, KKLEB tox -15, HIF-2a block -38, ABHD5 PLIN5 PPI -11 and CF NFkB block 12.
For CN1C(=O)C2(NC(=O)c3ccccc3N2C)c2ccccc21 (stereo not drawn) the results were Mdm2 MdmX PPI -31, Peg3 promoter 8, KKLEB tox 0, HIF-2a block 9, ABHD5 PLIN5 PPI -2 and CF NFkB block 4.
COc1ccc(N(C(=O)CCl)C(C(=O)NCCc2ccccc2)c2cccs2)cc1 (stereo not drawn) was read as Peg3 promoter 105*, KKLEB tox -92*, HIF-2a block 96*, ABHD5 PLIN5 PPI 13, CF NFkB block 90*, HIF-2a inh conf 98* and HIF-1a cs 107*.
C=CCn1c(SCC(=O)NCC2CCCO2)nc2scc(-c3ccccc3)c2c1=O (stereo not drawn) was read as Mdm2 MdmX PPI 19, Peg3 promoter 13, KKLEB tox 5, HIF-2a block 23, ABHD5 PLIN5 PPI 4 and CF NFkB block -8.
Screening CCCCCCCCNCCS(=O)(=O)NCCCCCCCC returned Peg3 promoter 95*, KKLEB tox -22, HIF-2a block 51*, ABHD5 PLIN5 PPI -9, CF NFkB block 19, HIF-2a inh conf 10 and HIF-1a cs 106*.
CCN(CC)CCNC(=O)c1cc2c(=O)n(CC)c3ccccc3c2s1 was read as Mdm2 MdmX PPI 47, Peg3 promoter -13, KKLEB tox -9, HIF-2a block 11, ABHD5 PLIN5 PPI -4 and CF NFkB block -29.
For N#Cc1ccc(CSc2nnc(-c3c[nH]c4ccccc34)n2-c2ccccc2)cc1 the results were Mdm2 MdmX PPI 3, Peg3 promoter 19, KKLEB tox 3, HIF-2a block 47*, ABHD5 PLIN5 PPI 16, CF NFkB block 0, HIF-2a inh conf 30 and HIF-1a cs 71*.
C=CCNC(=S)N/N=C/c1ccc(-c2ccc(Cl)cc2Cl)o1 was read as Mdm2 MdmX PPI 7, Peg3 promoter -45, KKLEB tox 3, HIF-2a block -146, ABHD5 PLIN5 PPI -6 and CF NFkB block -17.
CCc1ccc(OCC(=O)NC(NC(=S)Nc2ccccc2OC)C(Cl)(Cl)Cl)cc1 (stereo not drawn) was read as Mdm2 MdmX PPI 2, Peg3 promoter 44, KKLEB tox 2, HIF-2a block 50*, ABHD5 PLIN5 PPI -17, CF NFkB block 2, HIF-2a inh conf -1 and HIF-1a cs 29.
Screening Cc1cn2c(nc1=O)OC1CC2OC1CO (stereo not drawn) returned Mdm2 MdmX PPI 10, Peg3 promoter 8, KKLEB tox 1, HIF-2a block 15, ABHD5 PLIN5 PPI -3 and CF NFkB block 2.
Screening CC(=O)Nc1ccc(Sc2ccc([N+](=O)[O-])o2)cc1 returned Peg3 promoter 97*, KKLEB tox -50*, HIF-2a block 91*, ABHD5 PLIN5 PPI 11, CF NFkB block 90*, HIF-2a inh conf 94* and HIF-1a cs 103*.
`CCN(CC)c1c([N+](=O)[O-])ncn1C` gave Mdm2 MdmX PPI 24, Peg3 promoter 4, KKLEB tox 3, HIF-2a block 0, ABHD5 PLIN5 PPI 1 and CF NFkB block 9.
For CC(C)C[C@H]1CN([C@@H](Cc2ccc(O)cc2)CN2CCC[C@@H]2CN2C(=S)NC[C@@H]2Cc2ccccc2)C(=S)N1CC1CCCCC1 the results were Peg3 promoter 6, KKLEB tox -3, HIF-2a block -5, ABHD5 PLIN5 PPI 14 and CF NFkB block 3.
`Cc1[nH]c2ccccc2c1C(=O)CN1C(=O)NC2(CC(C)CC(C)(C)C2)C1=O` (stereo not drawn) gave Mdm2 MdmX PPI 0, Peg3 promoter 43, KKLEB tox 8, HIF-2a block 45*, ABHD5 PLIN5 PPI 2, CF NFkB block -10, HIF-2a inh conf 28 and HIF-1a cs 62*.
For C=CS(=O)(=O)N(Cc1ccccc1Br)[C@H](CO)CC(C)C the results were Peg3 promoter 56*, KKLEB tox -14, HIF-2a block 41*, ABHD5 PLIN5 PPI -4, CF NFkB block 25, HIF-2a inh conf 22 and HIF-1a cs 27.
O=C(CCCN1C(=O)S/C(=C\c2ccccc2)C1=O)NNC(=O)c1ccccc1O was read as Mdm2 MdmX PPI 44, Peg3 promoter 18, KKLEB tox -5, HIF-2a block 91*, ABHD5 PLIN5 PPI 1, CF NFkB block 14, HIF-2a inh conf 90* and HIF-1a cs 97*.
Screening Cc1nc2cc(-c3cccc(F)c3)nn2c(C)c1CCC(=O)N1CCN(c2ccccn2)CC1 returned Mdm2 MdmX PPI 10, Peg3 promoter -37, KKLEB tox 7, HIF-2a block 72*, ABHD5 PLIN5 PPI 4, CF NFkB block -12, HIF-2a inh conf 81* and HIF-1a cs 59*.
`COc1ccc(NC(=O)/C(Cl)=C(/Cl)S(=O)(=O)Cc2ccccc2)cn1` gave Peg3 promoter 100*, KKLEB tox -53*, HIF-2a block 94*, ABHD5 PLIN5 PPI 49*, CF NFkB block 84*, HIF-2a inh conf 100* and HIF-1a cs 106*.
`COc1ccc(C(=O)/C=C/C(=O)N(CC(=O)NC2CCCCC2)Cc2ccccc2OC)c(O)c1` gave Peg3 promoter 104*, KKLEB tox -63*, HIF-2a block 81*, ABHD5 PLIN5 PPI 3, CF NFkB block 87*, HIF-2a inh conf 89* and HIF-1a cs 105*.
O=C(CNC(=O)c1ccccc1Br)N/N=C/c1cc(Br)ccc1O was read as Mdm2 MdmX PPI 36, Peg3 promoter 35, KKLEB tox 8, HIF-2a block 17, ABHD5 PLIN5 PPI -2 and CF NFkB block 0.
`CCOC(=O)c1cccc(COC(=O)c2cccc(-c3nnc(-c4ccccc4)o3)c2)c1` gave Mdm2 MdmX PPI 4, Peg3 promoter -75, KKLEB tox -2, HIF-2a block 47*, ABHD5 PLIN5 PPI 0, CF NFkB block 7, HIF-2a inh conf 51* and HIF-1a cs -65.
`O=C(c1cccc(OCc2ccccc2)c1)N1CCOCC1` gave Mdm2 MdmX PPI 19, Peg3 promoter -30, KKLEB tox -9, HIF-2a block -35, ABHD5 PLIN5 PPI 4 and CF NFkB block 10.
For COc1ccc(C=NNC(=S)Nc2ccc(F)cc2)cc1OC the results were Peg3 promoter 7, KKLEB tox 1, HIF-2a block 48*, ABHD5 PLIN5 PPI 0, CF NFkB block -17, HIF-2a inh conf 6 and HIF-1a cs 38.
